Values joined by “and” are separate entries in the source; they are usually repeats but may differ in a detail not shown here. Equal values may be shown once. Records with an inconclusive call do not appear. Active and inactive are the calls of the source. Unless noted, calls follow the shape of the full dose curve.
What was measured:
[1] = target: Estrogen receptor (Homo sapiens) (UniProt P03372); experiment: qHTS assay for small molecule antagonists of estrogen receptor alpha signaling (AID 588513; active = well fitted curve in the direction sought with a large enough effect in the signal ratio, with a control signal flat, not every such curve was filed as active; the % refers to the signal ratio; also: potency is read from the fitted curve at half-maximal effect)
Method in brief: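 Beta-lactamase reporter, antagonist mode, HEK 293 GripTite cells; 0.5nM E2 stimulus, 18 h, 37 C; CCF4 dye 2 h RT; fluorescence. IC50 and efficacy from Hill fits, normalized to E2 and DMSO.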

[2] = target: Estrogen receptor (Homo sapiens) (UniProt P03372); experiment: qHTS assay for small molecule agonists of estrogen receptor alpha signaling (AID 588514);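 also: 0% = vehicle only and 100% = reference agonist; nearly all actives have a fitted effect of over 70% in size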
Method in brief: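 Efficacy is expressed against 20 nM 17-beta-estradiol (100%) and DMSO basal (0%); EC50 from Hill equation. Assay: beta-lactamase reporter in ER-alpha-UAS-bla HEK 293 cells, 18 h compound incubation, CCF4 detection.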

[3] = target: Glucocorticoid receptor (Homo sapiens) (UniProt P04150); experiment: qHTS assay for small molecule agonists of glucocorticoid receptor signaling (AID 588532; active = well fitted curve in the direction sought with a large enough effect in the signal ratio, with a control signal flat; the % refers to the signal ratio;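 also: 100% = dexamethasone at 0.1 µM and 0% = DMSO only wells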); details: HeLa MMTV-bla, beta-lactamase ratio, agonist, 18 h; activation: stronger effect = higher value, percent of dexamethasone control, DMSO zero
Method in brief: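 MMTV-bla HeLa, beta-lactamase reporter; medium with 1% charcoal/dextran-stripped FBS; cpds up to 92 uM, 18 h, 37 C; CCF4 readout 460/530 nm; Hill fit → EC50, efficacy vs 0.1 uM dexamethasone = 100%.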

[4] = target: Peroxisome proliferator-activated receptor delta (Homo sapiens) (UniProt Q03181); experiment: qHTS assay for small molecule agonists of peroxisome proliferator-activated receptor delta signaling (AID 588534);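 also: 0% = DMSO basal wells and 100% = positive control agonist at 10 µM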
Method in brief: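 Agonist-mode qHTS; reporter cells, 5 hrs 37 C pre-incubation; compound titration, 18 hrs 37 C; CCF4 dye, 2 hrs RT; fluorescence read. EC50/efficacy via Hill fit.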

[5] = target: Vitamin D3 receptor (Homo sapiens) (UniProt P11473); experiment: qHTS assay for small molecule agonists of vitamin D receptor signaling (AID 588543);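 also: 0% = DMSO basal and 100% = reference agonist control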
Method in brief: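 β-lactamase reporter, VDR-UAS-bla HEK293T, agonist mode. Cells plated 5 h at 37 °C, compound titration 16 h at 37 °C, CCF4 dye 2 h RT, ratio 460/530 nm. Hill fit → EC50, efficacy vs 50 nM 1α,25-(OH)2D3.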

[6] = qHTS assay for small molecule activators of the p53 signaling pathway (AID 651743; active = well fitted activation curve with a large enough effect in the signal ratio, not every such curve was filed as active; the % refers to the signal ratio; also: potency is read from the fitted curve at half-maximal effect; as to activation: series mostly up to about 92 µM; % of control where 0% means no effect); details: HCT-116 p53RE-bla, beta-lactamase FRET ratio, 16 h; activation: stronger effect = higher value
Method in brief: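 Agonist-mode quantitative HTS in HCT-116 cells carrying a p53-response-element beta-lactamase reporter; 16 h compound treatment at 37 C, then FRET substrate loading for 2 h at room temperature and fluorescence read.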

[7] = qHTS assay for environmental chemicals that activate the Aryl hydrocarbon Receptor (AhR) signaling pathway (AID 651777; active = well fitted curve in the direction sought with a large enough effect; an effect the other way counts as inactive or inconclusive; also: % of control where 0% means no effect; nearly all actives have a fitted effect of over 15% in size); details: 1A2-DRE human hepatoma cells, luciferase, 24 h; activation: stronger effect = higher value
Method in brief: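 Human hepatoma 1A2-DRE cells stably carrying a DRE/CYP1A2 promoter–luciferase reporter, 1,200 cells/well, exposed to compound 24 hr at 37 C. Luciferase read by One-Glo luminescence after 30 min at room temperature; increased signal marks AhR activation.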

[8] = target: Peroxisome proliferator-activated receptor alpha (Homo sapiens) (UniProt Q07869); experiment: qHTS assay for small molecule agonists of the peroxisome proliferator-activated receptor alpha (PPARalpha) signaling pathway (AID 651778; active = well fitted curve in the direction sought with a large enough effect; an effect the other way counts as inactive or inconclusive; also: % of control where 0% means no effect); details: PathHunter PPARalpha complementation, chemiluminescence, 6 h; max response: stronger effect = higher value
Method in brief: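 Cells plated at 2,000/well and held overnight at 37 C, 5% CO2, then compound added by pin tool for 6 hr; after PathHunter detection reagent and 60 min at room temperature, chemiluminescence from enzyme complementation was read.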

[9] = qHTS assay for small molecule agonists of the antioxidant response element (ARE) signaling pathway measured by Nrf2-dependant transcriptional activity (AID 720636; active = well fitted curve in the direction sought with a large enough effect in the repeat runs; an effect the other way counts as inactive or inconclusive; also: % of control where 0% means no effect)
Method in brief: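 ARE-luc HepG2 cells carrying an Nrf2-responsive luciferase reporter, in medium with 1% dialyzed FBS, exposed to compound for 16 hr at 37 C, 5% CO2. Luminescence read 30 min after ONE-Glo addition.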

[10] = qHTS assay for small molecule agonists of the antioxidant response element (ARE) signaling pathway measured by Nrf2-dependant transcriptional activity - cell viability counter screen (AID 720653; active = well fitted curve in the direction sought with a large enough effect in the repeat runs; an effect the other way counts as inactive or inconclusive; also: potency is read from the fitted curve at half-maximal effect; as to max response: % is scaled to controls: 0 for no effect and ±100 for the full control effect); details: ARE-bla HepG2 viability, CellTiter-Glo ATP luminescence, 16 h; max response: stronger effect = lower value
Method in brief: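 ARE-bla HepG2 cells (2,000/well) rested 5 hrs at 37C/5% CO2, then exposed to compounds in DMSO for 16 hrs. Viability was read in the same wells as intracellular ATP by luminescence, 30 min at room temperature after reagent addition.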

[11] = qHTS assay for cell viability of HEK293 cells (AID 743288; active = well fitted curve in the direction sought with a large enough effect; an effect the other way counts as inactive or inconclusive; also: % is scaled to controls: 0 for no effect and ±100 for the full control effect; nearly all actives have a fitted effect of over 50% in size); details: ATP luminescence (CellTiter-Glo), 18 h; max response: stronger effect = lower value
Method in brief: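 ATP luminescence (CellTiter-Glo) reports metabolically competent cell number after parental HEK293 cells, 2,000/well, were treated with DMSO-dissolved compounds for 18 h at 37 C; reagent incubation 30 min, room temperature.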

[12] = qHTS assay for cell viability of the p53RE-bla HCT-116 cell line (AID 743292; active = well fitted curve in the direction sought with a large enough effect; an effect the other way counts as inactive or inconclusive; also: nearly all actives have a fitted effect of over 55% in size; also: potency is read from the fitted curve at half-maximal effect)
Method in brief: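 CellSensor p53RE-bla HCT-116 cells (4,000/well) pre-incubated 5 h at 37 C, then exposed to compounds in DMSO for 16 h at 37 C. Viability read as ATP content by CellTiter-Glo luminescence after 30 min at room temperature.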

[13] = target: Nuclear receptor subfamily 1 group I member 2 (Rattus norvegicus) (UniProt Q9R1A7); experiment: qHTS assay for small molecule activators of the rat pregnane X receptor (rPXR) signaling pathway (AID 651751; call rule not given here; also: 0% is about no effect); details: rPXR reporter cells, luciferase (One-Glo), 24 h
[14] = target: Vitamin D3 receptor (Homo sapiens) (UniProt P11473); experiment: qHTS assay for small molecule antagonists of vitamin D receptor signaling (AID 588541);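 also: receptor activated by calcitriol during compound treatment; series mostly up to about 77 µM; % is scaled to controls: 0 for no effect and ±100 for the full control effect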
Method in brief: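 VDR-UAS-bla HEK293T cells (2000/well, 2% charcoal-stripped FBS) were treated with titrated compounds plus 1-alpha,25-dihydroxyvitamin D3 (50 nM or 3 nM final) for 16 h at 37 C. CCF4 beta-lactamase fluorescence was read; Hill fits gave IC50.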

[15] = qHTS assay for small molecule agonists of retinoid X receptor alpha signaling (AID 588544); details: HEK293T RXRa-UAS-bla, beta-lactamase reporter, 18 h; 530 nm emission;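 as to activation: 0% = DMSO basal wells and 100% = reference agonist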
[16] = target: Retinoic acid receptor RXR-alpha (Homo sapiens) (UniProt P19793); experiment: as above
[17] = target: Thyroid hormone receptor beta (Homo sapiens) (UniProt P10828); experiment: qHTS assay for small molecule agonists of thyroid hormone receptor beta signaling (AID 588545)
Method in brief: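 HEK 293 TR-UAS-bla; agonist mode; 18 hrs, 37 C; CCF4, ex 405/em 460 and 530 nm; norm. T3 10 nM = 100%, DMSO = 0%; Hill fit → EC50, efficacy.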

[18] = target: Thyroid hormone receptor beta (Homo sapiens) (UniProt P10828); experiment: qHTS assay for small molecule antagonists of thyroid hormone receptor beta signaling (AID 588547; active = well fitted inhibition curve with a large enough effect in the signal ratio, with a control signal flat, not every such curve was filed as active; the % refers to the signal ratio;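 also: cells stimulated with 0.4 nM T3 agonist during compound exposure; series mostly up to about 77 µM; % is scaled to controls: 0 for no effect and ±100 for the full control effect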); details: TR-UAS-bla HEK293, beta-lactamase ratio, antagonist mode, 18 h
Method in brief: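 TR-UAS-bla GripTite HEK293 cells in 2% charcoal/dextran FBS medium were preincubated 4 h at 37 C, given compound (0.59 nM to 92 uM) plus 0.4 nM T3 (final) for 18 h, then CCF4 for 2 h at RT; Hill fit gave IC50.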

[19] = qHTS assay for small molecule antagonists of retinoid X receptor alpha signaling (AID 588546; active = well fitted inhibition curve with a large enough effect in the signal ratio, with a control signal flat, not every such curve was filed as active; the % refers to the signal ratio;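 also: cells stimulated with 9-cis-retinoic acid as agonist; % is scaled to controls: 0 for no effect and ±100 for the full control effect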); details: HEK293T RXRa-UAS-bla, beta-lactamase ratio, antagonist mode; measured here: W530 green channel, cytotoxicity proxy
Method in brief: (§1)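 Beta-lactamase reporter inhibition, read as CCF4 fluorescence ratio (ex 405, em 460/530 nm) after 2 h at RT. HEK293T UAS-bla cells, 2500/well, were stimulated with 9-cis-RA at 500 or 100 nM final alongside test compound for 18 h at 37 C.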

[20] = target: Retinoic acid receptor RXR-alpha (Homo sapiens) (UniProt P19793); experiment: as above; details: HEK293T RXRa-UAS-bla, beta-lactamase ratio, antagonist mode
Method in brief: as §1

Retinoic acid receptor RXR-alpha (Homo sapiens), sequence (P19793 whole entry, looked up): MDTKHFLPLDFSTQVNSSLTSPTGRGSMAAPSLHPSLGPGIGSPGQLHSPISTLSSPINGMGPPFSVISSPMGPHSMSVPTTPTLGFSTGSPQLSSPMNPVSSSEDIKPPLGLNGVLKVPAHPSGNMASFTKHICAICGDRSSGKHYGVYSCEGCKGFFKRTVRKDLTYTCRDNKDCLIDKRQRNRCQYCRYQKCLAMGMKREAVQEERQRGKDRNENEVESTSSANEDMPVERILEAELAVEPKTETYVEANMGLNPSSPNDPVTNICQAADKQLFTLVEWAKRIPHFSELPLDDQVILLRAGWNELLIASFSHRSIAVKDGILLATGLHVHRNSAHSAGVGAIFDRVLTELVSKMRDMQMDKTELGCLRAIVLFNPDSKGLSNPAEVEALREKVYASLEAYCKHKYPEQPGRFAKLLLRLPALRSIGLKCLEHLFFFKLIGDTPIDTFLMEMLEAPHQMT
Thyroid hormone receptor beta (Homo sapiens), sequence (P10828 whole entry, looked up): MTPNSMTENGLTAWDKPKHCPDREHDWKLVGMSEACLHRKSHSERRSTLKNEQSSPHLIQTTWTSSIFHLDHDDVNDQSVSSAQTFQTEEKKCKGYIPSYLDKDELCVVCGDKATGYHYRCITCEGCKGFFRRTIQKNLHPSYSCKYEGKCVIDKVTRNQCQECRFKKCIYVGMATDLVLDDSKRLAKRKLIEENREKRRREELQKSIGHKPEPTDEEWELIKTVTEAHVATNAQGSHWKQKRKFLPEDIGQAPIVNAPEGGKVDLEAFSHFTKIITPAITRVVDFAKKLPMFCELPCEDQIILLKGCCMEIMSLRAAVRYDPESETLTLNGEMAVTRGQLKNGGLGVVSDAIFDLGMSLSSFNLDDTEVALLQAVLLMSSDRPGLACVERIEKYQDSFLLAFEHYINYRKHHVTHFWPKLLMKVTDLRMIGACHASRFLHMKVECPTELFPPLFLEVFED
Estrogen receptor (Homo sapiens), sequence (P03372 whole entry, looked up): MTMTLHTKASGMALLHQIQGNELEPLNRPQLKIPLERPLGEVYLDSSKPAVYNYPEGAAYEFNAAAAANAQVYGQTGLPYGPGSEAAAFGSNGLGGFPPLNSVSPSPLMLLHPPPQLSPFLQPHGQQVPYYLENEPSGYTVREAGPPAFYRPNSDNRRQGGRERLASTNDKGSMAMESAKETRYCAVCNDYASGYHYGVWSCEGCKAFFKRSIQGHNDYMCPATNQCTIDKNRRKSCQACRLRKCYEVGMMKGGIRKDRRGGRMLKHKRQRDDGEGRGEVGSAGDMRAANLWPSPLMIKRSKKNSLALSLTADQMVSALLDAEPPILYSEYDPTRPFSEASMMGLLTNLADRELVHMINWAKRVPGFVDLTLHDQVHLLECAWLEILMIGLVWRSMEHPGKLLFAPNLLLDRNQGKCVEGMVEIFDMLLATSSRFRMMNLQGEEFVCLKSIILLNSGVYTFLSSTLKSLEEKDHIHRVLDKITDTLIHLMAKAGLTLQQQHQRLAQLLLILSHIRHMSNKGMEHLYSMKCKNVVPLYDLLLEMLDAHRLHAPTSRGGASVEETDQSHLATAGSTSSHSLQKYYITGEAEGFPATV
Nuclear receptor subfamily 1 group I member 2 (Rattus norvegicus), sequence (Q9R1A7 whole entry, looked up): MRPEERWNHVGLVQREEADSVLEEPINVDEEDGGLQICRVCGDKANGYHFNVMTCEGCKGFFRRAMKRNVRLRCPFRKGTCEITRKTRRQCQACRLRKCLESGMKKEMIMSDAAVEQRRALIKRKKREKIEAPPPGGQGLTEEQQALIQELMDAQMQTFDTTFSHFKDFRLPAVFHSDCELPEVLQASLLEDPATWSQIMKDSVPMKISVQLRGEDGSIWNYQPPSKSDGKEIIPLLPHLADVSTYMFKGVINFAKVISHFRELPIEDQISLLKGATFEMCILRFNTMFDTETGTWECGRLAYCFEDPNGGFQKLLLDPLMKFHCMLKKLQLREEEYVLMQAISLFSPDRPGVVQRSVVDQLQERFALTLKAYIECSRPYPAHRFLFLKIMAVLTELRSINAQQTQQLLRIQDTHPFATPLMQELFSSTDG
Peroxisome proliferator-activated receptor alpha (Homo sapiens), sequence (Q07869 whole entry, looked up): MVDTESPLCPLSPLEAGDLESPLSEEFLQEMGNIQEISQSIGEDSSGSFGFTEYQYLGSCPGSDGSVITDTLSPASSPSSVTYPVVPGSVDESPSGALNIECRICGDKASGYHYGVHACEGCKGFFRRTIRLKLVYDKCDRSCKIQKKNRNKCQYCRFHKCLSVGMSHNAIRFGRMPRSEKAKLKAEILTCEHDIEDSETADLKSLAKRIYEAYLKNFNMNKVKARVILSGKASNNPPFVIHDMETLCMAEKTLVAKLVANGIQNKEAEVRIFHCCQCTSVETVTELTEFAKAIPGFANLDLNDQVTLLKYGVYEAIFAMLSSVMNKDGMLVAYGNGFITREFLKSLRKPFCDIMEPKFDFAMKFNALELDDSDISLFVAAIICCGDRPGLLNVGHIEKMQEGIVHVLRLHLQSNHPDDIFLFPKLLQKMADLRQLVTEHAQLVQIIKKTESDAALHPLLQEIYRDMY
Peroxisome proliferator-activated receptor delta (Homo sapiens), sequence (Q03181 whole entry, looked up): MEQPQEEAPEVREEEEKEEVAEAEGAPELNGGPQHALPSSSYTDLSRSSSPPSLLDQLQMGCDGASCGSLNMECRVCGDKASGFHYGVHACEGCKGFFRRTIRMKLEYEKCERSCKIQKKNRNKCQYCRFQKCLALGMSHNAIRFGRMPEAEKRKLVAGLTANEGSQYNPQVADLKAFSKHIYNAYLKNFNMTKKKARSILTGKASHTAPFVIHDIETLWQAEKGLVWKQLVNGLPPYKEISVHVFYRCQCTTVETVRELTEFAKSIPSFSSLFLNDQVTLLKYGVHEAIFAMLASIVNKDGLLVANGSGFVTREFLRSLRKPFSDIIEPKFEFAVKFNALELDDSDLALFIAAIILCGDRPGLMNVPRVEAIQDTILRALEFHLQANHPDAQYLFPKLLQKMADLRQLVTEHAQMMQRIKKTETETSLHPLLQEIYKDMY
Glucocorticoid receptor (Homo sapiens), sequence (P04150 whole entry, looked up): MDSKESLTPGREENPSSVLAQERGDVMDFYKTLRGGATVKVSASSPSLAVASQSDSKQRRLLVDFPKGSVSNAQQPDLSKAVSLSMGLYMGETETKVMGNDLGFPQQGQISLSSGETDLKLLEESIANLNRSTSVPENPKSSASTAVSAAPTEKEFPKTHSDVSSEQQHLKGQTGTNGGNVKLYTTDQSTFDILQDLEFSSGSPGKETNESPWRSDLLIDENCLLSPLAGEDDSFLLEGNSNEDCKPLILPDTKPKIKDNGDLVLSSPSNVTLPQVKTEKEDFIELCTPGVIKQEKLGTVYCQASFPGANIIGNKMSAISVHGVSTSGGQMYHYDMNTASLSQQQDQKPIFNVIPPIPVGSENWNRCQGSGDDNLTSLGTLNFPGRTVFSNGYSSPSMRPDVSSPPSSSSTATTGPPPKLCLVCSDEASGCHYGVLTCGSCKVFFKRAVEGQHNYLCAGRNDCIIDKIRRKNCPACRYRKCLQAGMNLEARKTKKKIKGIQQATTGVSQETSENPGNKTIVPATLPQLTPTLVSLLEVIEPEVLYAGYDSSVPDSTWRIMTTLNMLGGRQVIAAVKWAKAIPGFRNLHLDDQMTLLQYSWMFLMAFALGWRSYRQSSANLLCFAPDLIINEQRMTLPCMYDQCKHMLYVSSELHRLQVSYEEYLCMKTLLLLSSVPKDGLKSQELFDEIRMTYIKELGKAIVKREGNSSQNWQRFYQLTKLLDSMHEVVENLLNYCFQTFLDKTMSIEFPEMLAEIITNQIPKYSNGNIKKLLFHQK
Vitamin D3 receptor (Homo sapiens), sequence (P11473 whole entry, looked up): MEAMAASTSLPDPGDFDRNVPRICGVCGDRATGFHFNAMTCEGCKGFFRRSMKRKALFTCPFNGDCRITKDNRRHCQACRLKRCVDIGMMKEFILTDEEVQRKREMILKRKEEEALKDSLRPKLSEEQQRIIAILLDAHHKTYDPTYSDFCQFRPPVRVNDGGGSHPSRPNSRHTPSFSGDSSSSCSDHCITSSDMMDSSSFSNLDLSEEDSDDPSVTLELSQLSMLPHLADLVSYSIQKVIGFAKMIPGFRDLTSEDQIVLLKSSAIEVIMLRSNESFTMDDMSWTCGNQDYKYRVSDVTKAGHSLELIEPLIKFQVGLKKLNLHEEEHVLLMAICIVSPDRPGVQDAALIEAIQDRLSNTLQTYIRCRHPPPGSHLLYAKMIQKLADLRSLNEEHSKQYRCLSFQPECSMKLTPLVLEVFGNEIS

Oc1ccc(C2(c3ccc(O)cc3)c3ccccc3-c3ccccc32)cc1
inactive: Potency [2] | activation [3] -14.6% | outcome [4] | outcome [5] | activation [7] -0.464% | max response [8] -1.22% | Potency [9] | max response [10] -12.4% | max response [11] -3.45% | max response [13] -3.03%
active: Potency [1] 15.8 µM [inhibitor] | Potency [6] 39.8 µM | Potency [12] 31.6 µM

CCC[CH2][Sn]([CH2]CCC)[CH2]CCC
inactive: Potency [2] | activation [3] -13.3% | activation [7] -0.508% | max response [8] 1.41% | max response [13] -14%
active: Potency [1] 15.8 µM [inhibitor] | Potency [10] 15.8 µM | Potency [12] 28.2 µM

CCN(CC)c1nc(C)cc(OP(=S)(OC)OC)n1
inactive: Potency [1] | Potency [2] | activation [3] 19.3% | outcome [4] | Potency [14] | outcome [5] | Potency [16] | Potency [17] | activity change % (negative = inhibition) [18] -11.6% | activation [6] 1.41% | activation [7] 1.48% | max response [8] 3.1% | Potency [9] | max response [10] -9.93% | max response [11] -11.6% | Potency [12] | max response [13] -1.67%
26.8%: max response [15]

CCCCC(CC)C(=O)Cl (configuration not stated)
-20.2%: max response [15]
inactive: Potency [1] | Potency [2] | activation [3] -0.757% | outcome [4] | Potency [16] | Potency [17] | max response [20] 2.12% | activity change % (negative = inhibition) [18] 0.279% | activation [6] -0.76% | activation [7] 0.633% | max response [8] -0.947% | Potency [9] | max response [10] -2.12% | max response [11] -4.59% | Potency [12] | max response [13] -0.98%
-9.74%: max response [19]

O=S1OC[C@@H]2[C@H](CO1)[C@@]1(Cl)C(Cl)=C(Cl)[C@]2(Cl)C1(Cl)Cl (some centres not stated)
-0.24%: max response [15]
inactive: Potency [1] | activation [3] -18.2% and -5.58% | Potency [14] | outcome [5] | Potency [16] | Potency [17] | max response [20] -70.2% and -50.2% | activity change % (negative = inhibition) [18] 3.09% | activation [6] -3.81% and -3.84% | activation [7] 0.042% and 0.216% | max response [8] -0.211% and 0.181% | Potency [9] | max response [10] -3.19% and 3.58% | max response [11] -26.6% and -23.3% | Potency [12]
9.73% and 12.8%: max response [19]

Cc1cnc(C2=NC(C)(C(C)C)C(=O)N2)c(C(=O)O)c1 (configuration not stated)
8.17%: max response [19]
-18.8% and -4.8%: max response [15]
inactive: Potency [1] | activation [3] 0.844% and 5.59% | outcome [4] | Potency [14] | outcome [5] | Potency [16] | Potency [17] | max response [20] 9.76% | activity change % (negative = inhibition) [18] -3.72% and -20.5% | activation [6] 0.249% and -2.82% | activation [7] 1.97% and -3.27% | max response [8] -1.29% and -1.68% | Potency [9] | max response [10] -15.3% and 23.5% | max response [11] -9.43% and 4.33% | Potency [12] | max response [13] 5.11% and -5.71%

Cc1cc(Cl)ccc1OC(C)C(=O)O (configuration not stated)
inactive: Potency [1] | Potency [2] | outcome [4] | Potency [16] | Potency [17] | max response [20] -2.46% | activity change % (negative = inhibition) [18] -3.04% | activation [6] -1.95% | activation [7] 0.794% | max response [8] 2.19% | Potency [9] | max response [10] -3.1% | max response [11] 0.82% | Potency [12] | max response [13] -0.122%
-2.86%: max response [19]
-5.5%: max response [15]

CCCCC(CC)CO[N+](=O)[O-] (configuration not stated)
-0.882%: max response [15]
inactive: Potency [1] | Potency [2] | activation [3] -6.71% | outcome [4] | Potency [14] | outcome [5] | Potency [16] | Potency [17] | max response [20] 3.31% | activity change % (negative = inhibition) [18] -3.31% | activation [6] -4.18% | activation [7] 2.43% | max response [8] -0.348% | Potency [9] | max response [10] -12.3% | max response [11] 3.43% | Potency [12] | max response [13] 1.62%
-8.14%: max response [19]

Clc1ccc([C@]2(Cn3cncn3)C[C@H](Br)CO2)c(Cl)c1
inactive: Potency [1] | Potency [2] | activation [3] -7.37% and -0.86% | outcome [4] | Potency [14] | outcome [5] | Potency [16] | Potency [17] | max response [20] -14.1% and -9.34% | activity change % (negative = inhibition) [18] 0.44% | activation [6] -0.748% and 2.17% | activation [7] -0.98% and 1.78% | max response [8] -0.439% and 5.59% | Potency [9] | max response [10] -1.87% and -2% | max response [11] -7.75% and -8.79% | Potency [12]
-0.873% and 8.46%: max response [15]
-15.4% and -0.171%: max response [19]

CC1(C)Cc2cccc(O)c2O1
inactive: Potency [1] | Potency [2] | Potency [14] | outcome [5] | Potency [16] | Potency [17] | max response [20] -3.15% | activity change % (negative = inhibition) [18] -2.82% | activation [7] 0.293% | max response [8] -0.718% | Potency [9] | max response [10] 7.61% | max response [11] 4.44% | Potency [12] | max response [13] 1.61%
-5.33%: max response [19]
-1.21%: max response [15]

O=C1NCCN1Cc1ccc(Cl)nc1
-6.75%: max response [15]
inactive: Potency [1] | outcome [4] | Potency [14] | Potency [16] | Potency [17] | activity change % (negative = inhibition) [18] 2.45% | activation [6] -0.206% | activation [7] -0.434% | max response [8] -0.72% | Potency [9] | max response [10] 1.67% | max response [11] 1.96% | Potency [12] | max response [13] 1.46%
-14.8%: max response [19]

Source: PubChem BioAssay (NCATS)
